NTR1 agonist: activates human neurotensin receptor 1; activation, % at 20 µM; NTR1-U2OS beta-arrestin-GFP spot imaging, agonist mode; P30989; AID 493036; 0.17% of 330,000 active;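 active = activation at or above 40% of the spot to cytoplasm intensity ratio, with at least 20 cells analyzed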
SUMO Mot1 rescue: blocks SUMOylation pathway, rescuing yeast Mot1-301 growth. growth rescue, % at 18.8 µM. 1% of 320,000 active. S. cerevisiae Mot1-301 growth rescue, ATP luminescence, 38.5C; percent above DMSO median, 100 means doubled;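 active = every valid replicate shows activation above 250% relative to neutral control wells; inactive = the rest, any valid replicate at or below 250%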
AI-2 QS modul: Vibrio harveyi AI-2 quorum sensing modulation; Vibrio harveyi JMH597 AI-2 luminescence/OD600 ratio, 9 h; stronger effect = lower value; strain lacks LuxN and CqsS sensors; 0 = neutral-control median; activity change, % at 7.5 µM; 0.4% of 300,000 active; AID 2094; in the data active = activity change below about -75%, passing the limit was not always enough;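 also: luminescence divided by OD600 gain over 9 h not by final OD600 alone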
Cardio protect: modulators protecting cardiomyocytes from myocardial damage | H9c2 cardiomyocytes, H2O2 injury protection, ATPLite, 2 h | protection from H2O2 cell death, % at 20 µM | 0.63% of 360,000 active;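 active = compounds giving at least 50% protection of heart cells from peroxide-induced death in the single-dose screen, raw or plate-pattern-corrected value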
AHR act: activates the human aryl hydrocarbon receptor; P35869; AHR-responsive luciferase reporter cells, luminescence; activation, % at 5 µM; 2.5% of 320,000 active; in the data active = activation above about 47%
NR3A LBD binder: NR3A (human) ligand-binding domain modulation; 2.5% of 340,000 active; AID 1259313; NR3A LBD differential scanning fluorimetry, Tm shift; 0% = protein alone, 100% = glycine-bound protein; Tm shift relative to glycine control, % at 25 µM;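 active = melting temperature shift of at least 10% of the positive control shift, at one fixed dose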
A number is an active result; - = inactive; . = no result shown. Only some compounds are listed: those with a hit (about 6.2% of all), similar ones and a draw of the others.

SMILES	NTR1 agonist	SUMO Mot1 rescue	AI-2 QS modul	Cardio protect	AHR act	NR3A LBD binder
O=C(CCC(=O)c1ccc(F)cc1)NC1CCCN(Cc2ccccc2F)C1 (centres undefined)	-	-	-	-	-	-
C/C(=N/NC(=O)c1cccs1)c1cccc(NC(=O)C2CC2)c1	-	-	-	58.0	-	-
CON/C=N/C(=S)Nc1ncc(C(F)(F)F)cc1Cl	-	-	-	-	-	-
CCOC(=O)c1cc(Cl)c2c(ccc3ccccc32)n1	.	.	.	-	.	.
COc1ccc(/C=C2\CC/C(=C\c3ccc(OC)c(OC)c3)C2=O)cc1OC	-	-	-	-	-	16
COc1ccc(-c2[nH]ncc2CN2CCCC(C(=O)c3cccc(OC)c3)C2)cc1 (centres undefined)	-	-	-	-	73	-
Fc1ccccc1-c1cc2ccccc2cn1	-	-	.	-	-	-
O=C(CCl)Nc1c(C(=O)Nc2ccc3c(c2)OCCO3)oc2ccccc12	-	-	-	-	-	-
Cc1cc(C)cc(N=Cc2[nH]c3ccc(Br)c(Cl)c3c2O)c1	.	-	-	-	-	18
COc1ccccc1C(=O)Nc1ccccc1SC	-	-	-	-	55.3	-
Cc1ccc(C(C)C)c(OCC(=O)NCC(c2cccs2)N2CCOCC2)c1 (centres undefined)	-	-	-	-	-	.
COc1ccccc1C(=O)Nc1cccc2cccnc12	-	-	.	-	78.2	-
CCc1noc(C)c1C(=O)Nc1nc(-c2cccs2)cs1	-	-	-	-	-	-
CC(=O)Nc1ccc(NC(=O)C(C)OC(=O)C2(c3ccccc3F)CCCC2)cc1 (centres undefined)	-	-	.	-	-	-
CCNC(=O)C1(C)CCCN1Cc1ccccc1Cl (centres undefined)	.	.	.	-	.	.
CN(C)c1nc(-c2ccccn2)nnc1-c1ccccc1	-	-	-	67	85	-
Cn1c(CCN2CCCCC2)nc2cc([N+](=O)[O-])ccc21	-	-	-	-	-	-
COc1ccc(C2CC(c3ccc4ccccc4c3)=NN2C(=O)CSc2ncccn2)cc1 (centres undefined)	-	-	-	-	-	19
O=[N+]([O-])c1ccc2nc(NS(=O)(=O)c3ccccc3[N+](=O)[O-])sc2c1	-	-	-	-	-	14
C/C(=N/NC(=O)c1ccncc1)c1ccc(NC(=O)c2ccccc2)cc1	-	-	-	-	.	-
C(=NNc1ccc2ccccc2n1)c1ccccn1	.	.	.	-	.	.
COc1cc2nc(CN(CCC(C)C)Cc3nc4cc(OC)c(OC)cc4c(=O)[nH]3)[nH]c(=O)c2cc1OC	-	-	-	-	-	10.9
N#Cc1ccc(OCC(=O)OCC(=O)Nc2sccc2C(N)=O)cc1	-	-	.	-	-	-
O=C(Nc1ccnn1C1CCN(Cc2ccccc2OC(F)F)CC1)c1cccnc1	-	-	-	-	-	-
CCCC(=O)Nc1ccc(-c2nc3cc(C)ccc3o2)cc1	-	-	-	-	-	14
SMILES	NTR1 agonist	SUMO Mot1 rescue	AI-2 QS modul	Cardio protect	AHR act	NR3A LBD binder
O=[N+]([O-])c1cc(-c2n[nH]c(-c3ccccc3)n2)cc([N+](=O)[O-])c1	-	-	-	-	-	27
O=C(CN1CCCCC1)Nc1nnc(-c2ccc([N+](=O)[O-])cc2)s1	-	-	-	-	-	-
Cn1c(N)c(C(=O)COC(=O)CNC(=O)c2ccccc2F)c(=O)n(C)c1=O	-	-	.	-	-	-
CCc1cc(C(=O)c2ccc(C)cc2)c(NC(=O)CCl)s1	-	-	-	-	-	-
COc1cc(O)sc1C=Nc1ccc(Cl)cc1	-	-	-	-	48	-
CC(=O)Oc1ccc(-c2csc(Nc3ccccn3)n2)cc1	.	.	.	-	.	.
O=C(c1ccc2ccccc2c1)N1CCN(c2ccc(C(F)(F)F)cn2)CC1	-	315.8	-	-	-	-
O=C(O)c1cccc(CSc2nnc(COc3ccccc3)o2)c1	-	-	-	-	-	11
CCS(=O)(=O)N1CCN(c2ccc([N+](=O)[O-])c(N3CCOCC3)c2)CC1	-	.	-	-	-	16
Cc1ccc(NC(=O)C2=NNC(=O)CC2)cc1S(=O)(=O)Nc1ccc(SC(F)F)cc1	-	-	.	-	-	-
Cc1ccc(S(=O)(=O)Nc2ccc(C(=O)N3CCCC3)cc2)c(C)c1NS(C)(=O)=O	-	-	.	-	-	-
COc1cccc(C(=O)Nc2nnc(-c3ccc(F)cc3)o2)c1	-	-	-88	-	-	-
Cc1ccccc1NC(=O)c1ccc(NS(=O)(=O)c2cc(C(C)(C)C)cc(C)c2C)cc1	-	.	-	-	-	13
NC(=O)Nn1c(CCC(=O)O)ccc1-c1ccc(F)cc1	-	349.2	-	-	-	-
Cc1ncc(CO)c(/C=N/NC(=S)Nc2cccc(Cl)c2)c1O	-	-	-	-	54	27
CC(=O)c1cnc2cc(-c3ccc(Cl)cc3)nn2c1C	-	-	-	-	71.1	-
COc1ccc(CC(=O)OCc2cc3ccccc3[nH]c2=O)cc1	-	-	-	-	-	-
CC(C)S(=O)(=O)c1nsc2nc(=O)c(/C=C3\C=Nc4ccccc43)c(N)n12	-	-	-	-	-	23
CNc1cc(N2CCN(S(=O)(=O)N(C)C)CC2)ccc1[N+](=O)[O-]	-	-	-	-	-	10
COc1ccc(C(=O)NC(=S)N2CC(C)OC(C)C2)cc1OC (centres undefined)	-	-	-	-	-	12
C/C(=N/Nc1nc(-c2ccccc2F)nc2ccccc12)c1ccccc1O	-	-	-	-	-	-
Cc1nn2c(-c3ccccn3)ccnc2c1Cl	-	-	-	-	-	-
COc1ccc(CNC(=O)COC(=O)CCn2c(C)csc2=O)cc1OC	-	-	-	-	-	-
C=CCn1c(N/N=C/c2ccc(O)cc2)nc2ccccc2c1=O	-	-	-	-	-	12
O=C(Nc1ccc(-c2nc3cc(Cl)ccc3o2)cc1)C1CCCO1 (centres undefined)	-	-	-	-	55	-
c1ccc(CN2C3=NCCN3c3ccccc32)cc1	-	-	-	-	-	-
Cc1nc2ccccn2c1CN(C)C(=O)C1CCC(=O)N(CCc2cccc(F)c2)C1 (centres undefined)	-	-	-	-	-	-
CCOC(=O)N1CCN(C(=O)c2cc(COc3cccc(C(F)(F)F)c3)on2)CC1	-	-	-	-	-	25
CN(CCOc1ccccc1)C(=O)C1CCC(=O)N(CCc2ccc(Cl)cc2)C1 (centres undefined)	-	-	-	-	.	-
Cc1cccc(C(=O)Nc2cc(S(=O)(=O)N3CCOCC3)ccc2N2CCCC2)c1	-	.	.	-	.	-

Compound activity from PubChem BioAssay.
